According to PubChem BioAssay (Tox21):
Inconclusive results are not listed. Active and inactive are the calls of the source. Unless noted, the call rests on the fitted dose curve; in most records, active means well fitted curve in the direction sought with a large enough effect in the repeat runs; inconclusive means weak or mixed curves; inactive means no such curve, though single readings can be large; an effect the other way counts as inactive or inconclusive.

How the values were obtained:
[1] = qHTS assay for small molecule agonists of the p53 signaling pathway (AID 651631; calls by dose curve; further: nearly all actives have a fitted effect of over 15% in size)
How it was run: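 HCT-116 p53RE-bla reporter line, 16 h compound treatment at 37 °C, then fluorescence after 2 h with B/G FRET substrate.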

[2] = qHTS assay for small molecules that induce genotoxicity in human embryonic kidney cells expressing luciferase-tagged ATAD5 (AID 651632); further: nearly all actives have a fitted effect of over 15% in size
How it was run: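 DMSO vehicle served as the control. HEK293T reporter cells, 16 hr at 37C, then 30 min Amplite at room temperature; ATAD5 induction is measured as luciferase activity.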

[3] = qHTS assay for small molecule agonists of the p53 signaling pathway - cell viability (AID 651633; calls by dose curve;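 further: p53RE-bla HCT reporter cells with a stable beta-lactamase p53 reporter; series mostly up to about 83 µM; nearly all actives have a fitted effect of over 30% in size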)
How it was run: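 p53RE-bla cells, seeded at 4,000 per well and rested 5 h at 37 C/5% CO2, received compounds in DMSO for 16 h at 37 C. CellTiter-Glo was then added, and luminescence was read after 30 min at room temperature to gauge cytotoxicity.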

[4] = qHTS assay for small molecule disruptors of the mitochondrial membrane potential - cell viability (AID 720634; calls by dose curve;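 further: human HepG2 liver cancer cells; series mostly up to about 83 µM; nearly all actives have a fitted effect of over 20% in size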)
How it was run: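 Viability of HepG2 cells is scored from ATP content by luminescence; cells are exposed to compound for 1 hr at 37 C and 5% CO2, then dosed with m-MPI dye before the CellTiter-Glo reagent.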

[5] = qHTS assay for small molecule disruptors of the mitochondrial membrane potential (AID 720635)
How it was run: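 HepG2 cells (2,000/well) attached overnight at 37C, then took compound for 1 hr at 37C, 5% CO2. Mito-MPS dye was added for 30 min; fluorescence was read at 490/535 nm (monomers) and 540/590 nm (aggregates).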

[6] = qHTS assay to test for compound auto fluorescence at 590 nm (red) in HepG2 cells (AID 720674)
How it was run: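 Compound auto-fluorescence is scored relative to Rose Bengal sodium, measured at 540/590 nm in live HepG2 cultures after 1 hr compound contact (37 C, 5% CO2).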

[7] = qHTS assay to test for compound auto fluorescence at 535 nm (green) in HepG2 cells (AID 720675)
[8] = qHTS assay to test for compound auto fluorescence at 460 nm (blue) in HEK293 cells (AID 720678)
How it was run: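 Blue read-out at excitation 405 nm and emission 460 nm follows overnight compound exposure of HEK293 cells at 37C in 5% CO2. Activity is given as auto fluorescence equivalency to triamterene.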

[9] = qHTS assay to test for compound auto fluorescence at 590 nm (red) in HEK293 cells (AID 720679)
How it was run: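 Red channel, Ex/Em 540/590nm; signal expressed as equivalency to Rose Bengal sodium. HEK293, 2,000 cells/well, 10% dialyzed FBS; 23 nL compound pinned after 4-5 hr attachment; overnight 37C/5% CO2 before reading.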

[10] = qHTS assay to test for compound auto fluorescence at 535 nm (green) in HEK293 cells (AID 720680)
[11] = qHTS assay to test for compound auto fluorescence at 460 nm (blue) in HEK293 cell free culture (AID 720681)
How it was run: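 Test compounds were pinned into cell-free culture medium (DMEM with 10% FBS) and fluorescence was read directly at Ex/Em 405/460 nm. Signals were expressed as fluorescence equivalents of triamterene, with DMSO vehicle as control.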

[12] = qHTS assay to test for compound auto fluorescence at 535 nm (green) in HEK293 cell free culture (AID 720682)
How it was run: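 Steps: dispense DMEM/10% FBS into empty wells; pin in compound or DMSO; measure fluorescence at 485/535 nm. Values are fluorescein equivalents.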

[13] = qHTS assay to test for compound auto fluorescence at 590 nm (red) in HEK293 cell free culture (AID 720683)
How it was run: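 Tox21 10K library compounds were pinned into cell-free DMEM with 10% FBS and fluorescence was read at excitation 540 nm. Activity is expressed as Rose Bengal sodium equivalency.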

[14] = qHTS assay to test for compound auto fluorescence at 590 nm (red) in HepG2 cell free culture (AID 720684)
How it was run: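 Ex 540 / Em 590 nm read of compound in cell-free MEM (10% FBS). Rose Bengal sodium reference.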

[15] = qHTS assay to test for compound auto fluorescence at 460 nm (blue) in HepG2 cell free culture (AID 720685)
How it was run: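 Cell-free plates of MEM plus 10% FBS received 23 nL compound or DMSO vehicle; blue-channel (405/460 nm) intensity scored against triamterene as reference fluorophore.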

[16] = qHTS assay to test for compound auto fluorescence at 535 nm (green) in HepG2 cell free culture (AID 720686)
[17] = qHTS assay to test for compound auto fluorescence at 460 nm (blue) in HepG2 cells (AID 720687)
How it was run: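 Cells (2,000/well in MEM with 10% FBS) attached overnight at 37 C, then were exposed to compound or DMSO for 1 hr at 37 C, 5% CO2. Fluorescence read at Ex/Em 405/460 nm, expressed as triamterene-equivalent signal.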

[18] = molecular target: Glucocorticoid receptor (Homo sapiens) (UniProt P04150); experiment: qHTS assay to identify small molecule agonists of the glucocorticoid receptor (GR) signaling pathway (AID 720691; active means well fitted activation curve with a large enough effect in the signal ratio in the repeat runs, not every such curve was filed as active; the % refers to the signal ratio)
How it was run: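 Compounds in DMSO, alongside positive controls, were added to GR-bla HeLa reporter cells and incubated 18 h at 37 C; GRE-driven beta-lactamase was detected by fluorescence after 2 h with FRET substrate at room temperature.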

[19] = qHTS assay for small molecules that induce genotoxicity in human embryonic kidney cells expressing luciferase-tagged ATAD5 - cell viability (AID 651634; calls by dose curve; further: nearly all actives have a fitted effect of over 25% in size)
How it was run: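 Here HEK293T cells with the ATAD5 luciferase reporter are incubated with test compounds for 15.5 hr, and cytotoxicity is then gauged by measuring protease activity in live cells using fluorescence.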

[20] = molecular target: Glucocorticoid receptor (Homo sapiens) (UniProt P04150); experiment: qHTS assay to identify small molecule antagonists of the glucocorticoid receptor (GR) signaling pathway (AID 720692; active means well fitted inhibition curve with a large enough effect in the signal ratio in the repeat runs, not every such curve was filed as active; the % refers to the signal ratio)
How it was run: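 In a 1536-well cell format, compounds were added 4 h after seeding GR-bla HeLa cells, together with dexamethasone at 5 nM final; reporter activity was measured by FRET-substrate fluorescence following 18 h at 37 C.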

Measured: Potency

Sequence of Glucocorticoid receptor (Homo sapiens) (P04150 whole entry, looked up): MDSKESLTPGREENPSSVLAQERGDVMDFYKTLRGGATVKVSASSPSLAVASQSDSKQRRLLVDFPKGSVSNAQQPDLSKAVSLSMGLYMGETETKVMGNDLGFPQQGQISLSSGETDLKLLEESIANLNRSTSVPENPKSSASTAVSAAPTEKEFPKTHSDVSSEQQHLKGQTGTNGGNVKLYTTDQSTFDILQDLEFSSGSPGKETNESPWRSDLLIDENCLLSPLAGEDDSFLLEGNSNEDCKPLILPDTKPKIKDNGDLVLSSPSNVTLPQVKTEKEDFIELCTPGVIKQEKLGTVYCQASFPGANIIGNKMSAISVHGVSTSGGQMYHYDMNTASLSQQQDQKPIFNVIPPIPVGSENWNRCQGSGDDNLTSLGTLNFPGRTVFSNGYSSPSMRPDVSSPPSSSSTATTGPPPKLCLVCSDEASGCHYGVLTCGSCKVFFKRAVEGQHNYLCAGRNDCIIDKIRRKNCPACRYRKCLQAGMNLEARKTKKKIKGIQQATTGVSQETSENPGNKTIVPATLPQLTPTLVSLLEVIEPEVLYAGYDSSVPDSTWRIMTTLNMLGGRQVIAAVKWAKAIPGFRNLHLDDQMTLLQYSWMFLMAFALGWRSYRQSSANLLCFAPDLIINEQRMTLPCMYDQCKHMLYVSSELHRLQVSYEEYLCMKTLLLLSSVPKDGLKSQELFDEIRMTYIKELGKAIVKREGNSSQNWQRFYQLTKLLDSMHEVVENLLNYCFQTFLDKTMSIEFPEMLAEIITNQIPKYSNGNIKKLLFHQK

C=CCOCC(CC)(CO)COCC=C
not listed: [19] | [20]
inactive: all other assays above

CC[N+](C)(C)c1cccc(O)c1
not listed: [5] | [11] | [18] | [20]
inactive: all other assays above

COC(=O)NN
not listed: [5] | [11]
inactive: all other assays above

COc1ccc(CCN(C)CCCC(C#N)(c2cc(OC)c(OC)c(OC)c2)C(C)C)cc1OC (stereo unspecified)
not listed: [5] | [6]
inactive: all other assays above

NS(=O)(=O)c1ccc(C(=O)O)cc1
not listed: [19]
inactive: all other assays above

Cc1cc2c(cc1S(N)(=O)=O)S(=O)(=O)CCC2
not listed: [5]
inactive: all other assays above

CC(C)(C)NCCNC(C)(C)C
not listed: [5] | [11] | [18] | [20]
inactive: all other assays above

c1ccc([C@H]2CN3CCSC3=N2)cc1
not listed: [5] | [15] | [20]
inactive: all other assays above

Cc1c(NC(C)C)c(=O)n(-c2ccccc2)n1C
not listed: [15] | [19]
inactive: all other assays above

CN1CCN(c2cc3c(cc2F)c(=O)c(C(=O)O)cn3-c2ccc(F)cc2)CC1
not listed: [4] | [5] | [11] | [20]
inactive: all other assays above

CCCN1CCCC[C@H]1C(=O)Nc1c(C)cccc1C
not listed: [5] | [11] | [18] | [20]
inactive: all other assays above

C=COCC1CCC(CO)CC1 (stereo unspecified)
not listed: [19]
inactive: all other assays above

CCCCCCCCCCCCN(CCCCCCCCCCCC)CCCCCCCCCCCC
not listed: [5] | [6] | [18] | [20]
inactive: all other assays above

O=C[C@H](O)[C@@H](O)[C@H](O)[C@H](O)CO
not listed: [5] | [15]
inactive: all other assays above

C[C@H]1C[C@@H](O)CC(C)(C)C1
not listed: [19]
inactive: all other assays above

ClC(Cl)(Br)Br
not listed: [5] | [6]
inactive: all other assays above
